Source: PubChem BioAssay
Compounds with a hit are over-represented: about 2.3% of the library has one in this group of screens.
POLB inh = blocks human DNA polymerase beta activity. Potency, µM (doses to about 114 µM), inactives show at the top dose activity change, negative = inhibition, usual class: inhibitors. 340,000 tested, 1.3% active. P06746. Pol beta primer extension/strand displacement, fluorescence kinetic; note: % is set by controls: 0 for no effect and ±100 for the full control effect
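Pol beta (10 nM) was preincubated with compound for 15 min at room temperature. The reaction was then started with 50 nM substrate and read immediately and after a further 10 min at room temperature.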
POLI inh = inhibitors of human DNA polymerase iota; Potency, µM (highest dose often 115 µM), without a hit: top-dose activity, negative = inhibition, hits mostly inhibitors; 390,000 tested, 1% active; Q9UNA4; Pol iota fluorescent replication assay, 10 min; AID 588590
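Fluorescent replication assay read twice, at 0 min and 10 min after adding 50 nM (final) substrate. Enzyme (10 nM) and compounds were first incubated 15 min at room temperature; enzyme-free buffer wells were negative controls.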
Pol kappa inh = blocks human DNA polymerase kappa activity. Q9UBT6. purified Pol kappa, fluorescent DNA synthesis assay, 10 min. Potency, µM (titrated, usually from 107 µM), for the others: at the top dose activity, negative = inhibition, most hits filed as inhibitors. 400,000 tested, 0.53% active; note: % is set by controls: 0 for no effect and ±100 for the full control effect
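50 nM final substrate added after 15 min RT preincubation of 10 nM Pol kappa with compound; fluorescence read at 0 and 10 min.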
WRN inhibitor = inhibitors of human WRN helicase | WRN helicase unwinding, fluorescent forked duplex, kinetic | Potency, µM (highest dose often 114 µM), for the others: top-dose activity change, negative = inhibition, usual class: inhibitors | 360,000 tested, 0.46% active | AID 651768; note: % is set by controls: 0 for no effect and ±100 for the full control effect; nearly all actives have a fitted effect of over 55% in size
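Screening of the MLSMR collection measured strand separation of a quenched forked DNA duplex (100 nM) by 20 nM WRN with 2 mM ATP, all final. Compounds were preincubated with enzyme 15 min at room temperature.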
POLH inh = DNA polymerase eta (human) inhibition | Q9Y253 | recombinant Pol eta, fluorescent DNA replication assay | Potency, µM (doses to about 114 µM), inactives show top-dose activity change, negative = inhibition, usual class: inhibitors | 390,000 tested, 1.2% active; note: % is set by controls: 0 for no effect and ±100 for the full control effect
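Pol eta (10 nM) was preincubated with compounds for 15 min at room temperature, after which fluorescent replication substrate (50 nM final) was added to start the reaction. Fluorescence was read kinetically at 0 and 10 min.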
Numbers without * were called inactive; ? = inconclusive; nt = no result shown; [ ] = dose if it differs, or a comment. Calls come from the whole dose curve; as a rule, active = well fitted curve in the direction sought with a large enough effect; inconclusive = small, poorly fitted or top-dose-only effect, or another doubt; inactive = no such curve, though single readings can be large; an effect the other way counts as inactive or inconclusive. Potency is the fitted concentration of half-maximal effect.

SMILES | POLB inh | POLI inh | Pol kappa inh | WRN inhibitor | POLH inh
c1ccc(Oc2nc(N3CCOCC3)nc(N3CCOCC3)n2)cc1 | 89.1µM* | -29.4% | -3.2% | -0.8% | -11.3%
Cc1ccc(-c2onc(C)c2C)cc1S(=O)(=O)Nc1ccc(Cl)cn1 | -9.3% | 2.9% | -17.5% | nt | -14.9%
CCS(=O)(=O)N1Cc2ccccc2CC1C(=O)Nc1ccc(NC(C)=O)cc1 (stereo unspecified) | -7.7% | 16.0% | -5.8% | -0.2% | ?
CN(C)c1ccc(/C=C2\C=Cc3ccccc32)c(F)c1 | nt | ? | -10.7% | nt | nt
Cc1ccc(C(=O)Nc2cccc(C(F)(F)F)c2)cc1NC(=O)c1ccno1 | -3.3% | -14.2% | -24.6% | -1.4% | -16.0%
CSc1ccc(/C=C2\C=Cc3ccccc32)cc1 | nt | 21.1% | -9.8% | nt | nt
CCCCN1CC[C@H]2C=CC[C@@H](C(=O)NCc3cccnc3)[C@H]2C1=O | nt | 18.4% | -8.6% | nt | nt
CCC(C)C(N)C1=NC(C(=O)N[C@@H](CC(C)C)C(=O)N[C@H](CCC(=O)[O-])C(=O)N[C@H](C(=O)N[C@H]2CCCCNC(=O)[C@H](CC(N)=O)NC(=O)[C@@H](CC(=O)[O-])NC(=O)[C@H](Cc3cnc[nH]3)NC(=O)[C@@H](Cc3ccccc3)NC(=O)[C@H]([C@@H](C)CC)NC(=O)[C@@H](CCCN)NC2=O)[C@@H](C)CC)CS1.[Zn+2] (stereo partly specified) | nt | 0.891µM* | ? | -23.2% | ?
Cc1cccc(C)c1OCC(=O)N/N=C/C=C/c1ccco1 | -0.6% | -2.9% | -11.1% | 6.6% | 16.6%
O=C(N/N=C/c1cc(O)ccc1Br)c1cccnc1 | -11.0% | -1.1% | -17.0% | -12.5% | -0.9%
CCn1cc(C(=O)O)c(=O)c2cc(F)c(N3CCN(S(=O)(=O)c4ccc(NC(C)=O)cc4)CC3)cc21 | 20µM* | -19.4% | -36.6% | ? | ?
OC[C@H]1OC(O)(CN2CCOCC2)[C@H](O)[C@@H]1O (stereo partly specified) | nt | nt | 1.1%[60.1 µM] | nt | nt
S=c1[nH]nc(-c2cc(-c3ccccc3)n[nH]2)n1/N=C/c1ccc(Cl)cc1 | 39.8µM* | 15.8µM* | -9.5% | -16.5%[11.6 µM] | ?
COc1cc(C2NC(=O)NC(c3ccccc3)=C2C(C)=O)cc(Cl)c1OCC(=O)O (stereo unspecified) | 1.1% | 36.9% | -19.7% | 7.7% | 28.2µM*
Cc1ccc(/C([O-])=C(/C(=S)NCc2ccco2)[n+]2ccccc2)cc1 | -2.5% | nt | nt | nt | nt
COc1cc(NC(=O)c2cc(-c3cccc(OC)c3)n[nH]2)cc(OC)c1 | -42.5% | 3.3% | -5.5% | nt | 3.1%
COc1cc(N2Cc3ccccc3C2)ccc1C=O | 11.2µM* | ? | -23.3% | 2.9% | ?
Cc1cc(-c2nnc(SCC(=O)c3ccc4c(c3)OCCO4)o2)no1 | 39.8µM* | 54.1% | -6.8% | 0.7% | -12.7%
COc1cc(/C=C/c2cccc[n+]2C)ccc1OCC(=O)Nc1cccc(Cl)c1 | 39.8µM* | ? | -21.4% | 9.4% | -1.1%
Cc1cc(Cl)ccc1NNC(N)=S | 10.0% | 14.1µM* | -7.1% | -0.9%[11.6 µM] | -9.0%
COc1cc(C)ccc1OCCOc1cc(C)ccc1Cl | 12.6µM* | 4.9% | -8.4% | 3.8% | -26.8%
COc1cccc(NS(=O)(=O)c2ccc3[nH]cc(C(=O)NCCc4ccc(C)cc4)c(=O)c3c2)c1 | ? | ? | -11.1%[60.1 µM] | nt | ?
CCC(C)NC(=O)c1ccc2nc(-c3ccco3)c(-c3ccco3)nc2c1 (stereo unspecified) | nt | 22.4µM* | ? | nt | nt
Nc1sc2c(c1C(=O)NC1CCS(=O)(=O)C1)CCC2 (stereo unspecified) | -10.6% | ? | -15.8% | -25.4% | 17.8µM*
O=C(CSc1ccccn1)Nc1cccc(NC(=O)CSc2ccccn2)n1 | 10µM* | ? | -18.6% | -11.8% | -5.7%
SMILES | POLB inh | POLI inh | Pol kappa inh | WRN inhibitor | POLH inh
Cc1ccc(C(=O)N/N=C/c2ccc([N+](=O)[O-])s2)cc1 | 28.2µM* | ? | -14.9% | -15.0% | -5.0%
Cc1nc2ccccn2c1C(=O)N/N=C/c1ccccc1Cl | 16.9% | 172.0% | -2.0% | -3.0% | -15.8%
O=C(Nc1ccc2c(c1)OCO2)c1cccc2c1C(=O)N(Cc1cccnc1)C2 | 39.8µM* | ? | -12.3% | -28.2% | ?
CCc1nnc(N/N=C/c2cc(Br)c(O)cc2O)n1N | 0.3% | 8.91µM* | 1.5% | -8.7%[11.6 µM] | -13.3%
O=C(N/N=C/c1cc(Cl)cc([N+](=O)[O-])c1O)c1cc(-c2ccccn2)nc2ccccc12 | -1.1% | 21.7% | -2.7% | -17.2% | 79.4µM*
CCOc1ccc(NS(=O)(=O)c2ccc3[nH]cc(C(=O)N(CC)CC)c(=O)c3c2)cc1 | 7.1% | ? | -2.4% | -13.9%[57.1 µM] | 20µM*
COc1ccc(C(=O)N=c2nc(-c3ccccc3)n(-c3ccccc3)s2)cc1 | nt | 11.3% | -2.0% | nt | nt
COc1cccc(NS(=O)(=O)c2ccc3[nH]cc(C(=O)NC4CCCCC4)c(=O)c3c2)c1 | ? | ? | -31.9% | nt | 89.1µM*
O=C(O)c1ccccc1NC(=S)NC(=O)c1sc2ccccc2c1Cl | 22.8% | -5.2% | -5.7% | 5.8% | 8.5%
CCN(CC)CCn1c2ccccc2c2cnc(N)c(C#N)c21 | 14.1µM* | ? | ? | -8.2%[57.1 µM] | ?
COc1ccc(/C=N/NC(=O)c2ccc(Cl)cc2)cc1Cn1cc(Cl)cn1 | 20µM* | 79.4µM* | ? | -23.9% | -19.9%
O=C(Cc1ccc(S(=O)(=O)N2CCOCC2)s1)NCC(=O)Nc1ccccc1Br | nt | 30.0% | 2.9% | 6.6% | -2.6%
C[N+]1(CC(=O)c2ccc3ccccc3c2)CCOCC1 | nt | 38.9% | 1.7% | nt | nt
CCC(C)N1C(=O)/C(=C/c2c(NCCCOC(C)C)nc3c(C)cccn3c2=O)SC1=S (stereo unspecified) | 28.2µM* | 13.4% | -6.6% | -21.9% | 22.4µM*
CC(C)C[C@H](NC(=O)[C@H](CC(C)C)NC(=O)[C@@H](Cc1c[nH]c2ccccc12)NC(=O)[C@H](Cc1ccccc1)NC(=O)[C@@H](Cc1c[nH]c2ccccc12)NC(=O)[C@H](CCC(N)=O)NC(=O)[C@H](CCC(N)=O)NC(=O)[C@@H]1CCCN1C(=O)[C@H](CCCCN)NC(=O)[C@@H]1CCCN1C(=O)[C@H](N)CCCN=C(N)N)C(N)=O | nt | nt | 17.3%[60.1 µM] | nt | nt
COc1ccc(-c2ccc3c(c2)S(=O)(=O)c2cccc(C(=O)NCc4cc(C)oc4C(F)(F)F)c2C3=O)cc1OC | nt | ? | ? | -12.1%[11.6 µM] | 11.2µM*
Cc1cc(O)cc2c1O[C@](C)(CCC(=O)O)CC2 | nt | -6.4% | 9.4% | nt | nt
CCN1/C(=C/C=C/c2oc3ccc4ccccc4c3[n+]2CC)Oc2ccc3ccccc3c21 | 6.31µM* | 79.4µM* | 44.7µM* | ? | 31.6µM*
c1ccc(-c2noc(-c3cccnc3)n2)nc1 | 11.1% | 11.0% | 3.7% | -2.7% | -7.9%
Cc1cccn2c(=O)c3cc(C(=O)NCCc4ccccc4)sc3nc12 | 14.1µM* | ? | -23.9% | -17.3% | ?
CC1=C(CO)C(=O)OC([C@@H](C)C2CC[C@H]3C4C[C@H]5O[C@]56[C@@H](O)C=CC(=O)[C@]6(C)C4CC[C@]23C)C1 (stereo partly specified) | ? | ? | -18.0% | ? | 50.1µM*
